Results taken from PubChem BioAssay AID2685 (National Center for Advancing Translational Sciences (NCATS), 2010).
The campaign covered roughly 320,000 compounds. About 2,100 (0.66%) were called active. About 53% were inconclusive and are not listed. This is one part of a sample in which actives are shown more often than they occur. Calls come from the whole dose curve; as a rule, active = well fitted inhibition curve with a large enough effect in the signal ratio, with a control signal flat (not every such curve was filed as active); inconclusive = small, poorly fitted or top-dose-only effect, or effect the other way, or a change in a side signal; inactive = flat fitted curve, though single readings scatter; the % refers to the signal ratio.

Test: qHTS Assay for Lipid Storage Modulators in Drosophila S3 Cells;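 for cell number change: cells counted by Cell Tracker Red CMTPX staining in the red channel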; for lipid storage change, negative = inhibition: % is set by controls: 0 for no effect and ±100 for the full control effect
Settings: BODIPY lipid droplet fluorescence, 18-24 h, cells fed with added oleic acid; cell number change: measured here: cell count max response; series mostly up to 46.1 µM
In short: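 Laser-scanning cytometry quantifies lipid droplet accumulation (500–530 nm total intensity; droplet/cell object ratio) in oleic acid-fed (400 uM added) Drosophila S3 cells treated with a concentration series. 20 uM Triacsin C defined 100% inhibition.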
Potency is the fitted concentration of half-maximal effect.

Row | Compound | Potency | cell number change [%] | lipid storage change, negative = inhibition
1 | COc1ccc(NC(=O)Nc2ccc(CC(=O)O)cc2)cc1 | 0.116 µM (active) | -22.2 | 
2 | O=[N+]([O-])c1ccccc1/C=N\N1CCN(c2ccccc2)CC1 | inactive | 0.964 | 
3 | COc1ccc(NC(=O)C2CCCN(C(=O)Nc3ccc(OC)cc3)C2)cc1 (stereo not drawn) | 1.03 µM (active) | 16.7 | 
4 | COc1ccc(C(=O)Nc2ccc(NC(=O)c3cccs3)cn2)cc1 | 10.3 µM (active) | 12.4 | 
5 | O=C(COC(=O)COc1ccc2c(c1)CCC2)Nc1ccccc1 | inactive | -5.42 | 
6 | O=C(N=C1SC2CS(=O)(=O)CC2N1CCc1ccccc1)C1CCCCC1 (stereo not drawn) | inactive |  | 
7 | Cc1ccc(S(=O)(=O)N(CC(=O)N2CCCCC2)c2cccc(C)c2)cc1 | inactive | -21.5 | 
8 | COC(=O)c1cccc(NC(=S)N2CCN(c3ccccc3F)CC2)c1 | inactive | 12.8 | 
9 | COc1cccc(NC(=O)Cn2nnc(C(=O)NCCc3ccccc3)c2N)c1 | 20.6 µM (active) | 2.67 | 
10 | O=C(O)CSCc1nc2ccccc2[nH]1 | inactive |  | 
11 | C/C(=N\NC(=O)CCC(=O)Nc1ccc(C)c(C)c1)C1CC1 | 6.51 µM (active) | 18.1 | 
12 | CCCCCCCC(=O)N/N=C/c1ccc([N+](=O)[O-])o1 | inactive | -5.79 | 
13 | CCC(=O)Nc1ccccc1-c1nc2ccccc2[nH]c1=O | inactive | -8.79 | 
14 | CCOC(=O)[C@H]1[C@H]2COc3ccccc3[C@@H]2N2C(=O)c3cc(OC)ccc3NC(=O)[C@@]12C | inactive | -11.2 | 
15 | Clc1ccc(N2CCN(c3cnc4ccccc4n3)CC2)cc1 | inactive | -5.19 | 
16 | O=C(NC1CC1)C1=C[C@H](c2ccc3c(c2)OCO3)C[C@H](OCc2ccc(CO)cc2)O1 | inactive | 3.05 | 
17 | COC(=O)c1ccc(Cl)c(NC(=O)CN(c2ccccc2)S(=O)(=O)c2ccc(OC)cc2)c1 | inactive | -1.49 | 
18 | COC(=O)/C=C1\NCCNC1=O | inactive | 9.92 | 
19 | CCc1nc2nc(C)c(NS(=O)(=O)c3ccc(C4CCCCC4)cc3)c(=O)n2[nH]1 | inactive |  | 

Row | Compound | Potency | cell number change [%] | lipid storage change, negative = inhibition
20 | CCOc1ccc(NS(=O)(=O)c2ccc(C(=O)N3CCCC(C)C3)cc2)cc1 (stereo not drawn) | inactive | 20.5 | 
21 | O=C(CN1C(=O)NC2(CCCCCCC2)C1=O)Nc1ccc(Cl)cc1 | inactive | 27.1 | 
22 | Cc1ccc(CC(=O)Nc2ncc([N+](=O)[O-])s2)cc1 | inactive | 2.17 | 
23 | CNC(=S)NNC(=O)c1ccc(=O)n(Cc2ccc(Cl)cc2Cl)c1 |  | -1.09 | 14.6% [at 9.22 µM] (inactive)
24 | C[C@@H]1CCC(=O)N(C[C@@H](C)CSc2ccccc2)CC1 | inactive | 11.7 | 
25 | COc1cc(C(C)=O)ccc1COc1ccc(C(=O)OC(C)C(=O)NC(N)=O)cc1OC (stereo not drawn) | inactive | 7.94 | 
26 | COCCNC(=O)CC(NS(=O)(=O)c1ccc(NC(C)=O)cc1)C(C)C (stereo not drawn) | 5.8 µM (active) | -2.55 | 
27 | CCOC(=O)C1=C(C)N=c2s/c(=C/c3ccc(OCC(=O)O)cc3)c(=O)n2C1c1ccc(OC)cc1OC (stereo not drawn) | 11.6 µM (active) | -12.6 | 
28 | O=C(NC(Cc1ccccc1)C(=O)O)/C(=C\c1ccc(Cl)cc1)NC(=O)c1ccco1 (stereo not drawn) | 0.0411 µM (active) |  | 
29 | CN1/C(=C\C(=O)Nc2ccc(F)cc2)C(C)(C)c2ccccc21 | inactive | -24.5 | 
30 | O=c1oc(-c2cccs2)nc2scc(-c3cccs3)c12 | 14.6 µM (active) | -10.7 | 
31 | O=C(/C=C/N1CCN(Cc2ccccc2)CC1)C(F)(F)F |  | 4.65 | -0.119% [at 9.22 µM] (inactive)
32 | Cn1cccc1/C=C(/C#N)C(N)=S | inactive | 0.988 | 
33 | CCOc1ccc(NC(=O)CCC(=O)NNC(=O)c2ccc(Br)o2)cc1 | 6.51 µM (active) | 5.86 | 
34 | C/C(=N\NC(=O)NC1CCCCC1)c1ccc(Cl)s1 | inactive | -11.8 | 
35 | O=C(NCc1ccc(N2CCCC2=O)cc1)c1ccc(F)cc1 | inactive | 1.24 | 
36 | CCc1c(C)sc(NC(=S)NC(C)C2CCCO2)c1C(=O)OC (stereo not drawn) | inactive | 8 | 
37 | O=C(CCl)Nc1c2c(nn1-c1ccccc1)CSC2 | 20.6 µM (active) | -21.4 | 
38 | CN(C)S(=O)(=O)N1CCN(C(=O)c2ccccc2)CC1 | 23.1 µM (active) | 10.4 | 

Row | Compound | Potency | cell number change [%] | lipid storage change, negative = inhibition
39 | Cc1ccc(S(=O)(=O)NNC(=O)C2CCN(S(=O)(=O)c3ccc(C)cc3)CC2)cc1 | inactive | 1.57 | 
40 | COC(=O)c1ccc(NC(=O)CSc2nc(=O)n3cccc(C)c3n2)cc1 | inactive | -5.09 | 
41 | CCOC(=O)c1[nH]c(C)c(C(=O)NC2CCCCC2)c1C | inactive | -4.45 | 
42 | COc1ccc(CN2C(=O)c3cccnc3C2=O)cc1S(=O)(=O)NC(C)C | inactive |  | 
43 | CC(NC(=O)c1ccco1)c1nc(-c2ccc(C(C)(C)C)cc2)no1 (stereo not drawn) | inactive | -0.87 | 
44 | O=C(Nc1cc2c(cc1Br)OCCO2)c1cccnc1 | inactive | -16.4 | 
45 | O=C(O)c1ccc(N/N=C2/CCCc3ccccc32)cc1 | inactive | 24.2 | 
46 | Cn1c2c(c3ccccc31)CC/C2=N\O | inactive | 17 | 
47 | COc1ccc2[nH]cc(CCNC(=O)CCC3CCCCC3)c2c1 | 16.4 µM (active) | -11.7 | 
48 | CCN(C(=O)COC(=O)c1cnc(C)cn1)C1CCCCC1 | inactive | 18.1 | 
49 | CCNC(=O)n1nccc1C(C)Oc1ccccc1 (stereo not drawn) | inactive | 17.8 | 
50 | Cc1ccccc1/C=N/n1c(COc2ccccc2)n[nH]c1=S | inactive | 4.96 | 
51 | COc1ccc(CCNC(=O)C2CC=CCC2C(=O)O)cc1 (stereo not drawn) | inactive | 23.9 | 
52 | CCOc1ccc(NC(=O)CCC(=O)NNC(=O)c2ccco2)cc1 | inactive |  | 
53 | c1ccc(C[n+]2c(-c3ccccc3)csc2Nc2ccccc2)cc1 | inactive | -10.6 | 
54 | O=C(Nc1cccc(NC(=O)c2ccccc2[N+](=O)[O-])n1)c1ccccc1[N+](=O)[O-] | inactive | -14.1 | 
55 | O=C(NC1CCSC1=O)c1ccc(Cl)cc1 (stereo not drawn) | inactive | 12 | 
56 | COc1ccc(CCNC(=O)COc2nncc3ccccc23)cc1 | inactive | -8.53 | 
57 | Cc1ccc(NC(=O)c2sc3nc4c(c(-c5ccco5)c3c2N)CCC4)cc1 | inactive | -11.1 | 
